{"source": "the OligoGym collection", "data": [{"target": "YWHAG", "test": "pooled miR-30 sensor sort-seq; sequence = guide strand", "conditions": "shRNA", "values": [{"sequence": "TTCGCTGTAGGCCTTCTCGGAG", "sensor-assay potency score (higher = more potent)": -0.969}, {"sequence": "AATACCAGCACAGCTAGCCTGA", "sensor-assay potency score (higher = more potent)": -0.754}, {"sequence": "TGAATCTACAGAACAGTCCAGA", "sensor-assay potency score (higher = more potent)": 0.0332}, {"sequence": "TCCTTCTCTATCTTCTCCCGGT", "sensor-assay potency score (higher = more potent)": -0.85}, {"sequence": "TTCAGGTAGAACACTTTGCTCT", "sensor-assay potency score (higher = more potent)": -0.452}, {"sequence": "TTTAAGTTTTCTTTTCATCTGA", "sensor-assay potency score (higher = more potent)": 0.297}, {"sequence": "TTCTAAGTCTGTCAGTCTGGGA", "sensor-assay potency score (higher = more potent)": -0.946}, {"sequence": "TTACACTGTTCCATGTCTGTAG", "sensor-assay potency score (higher = more potent)": 0.201}, {"sequence": "TTAATACTGTCAACTAATCAGA", "sensor-assay potency score (higher = more potent)": -0.755}]}, {"target": "YY1AP1", "test": "pooled miR-30 sensor sort-seq; sequence = guide strand", "conditions": "shRNA", "values": [{"sequence": "TTCCATCTTGACAACTTCCTCT", "sensor-assay potency score (higher = more potent)": 0.35}, {"sequence": "TAGAAGGTACTTGTTGTCCTCA", "sensor-assay potency score (higher = more potent)": 0.0643}, {"sequence": "TTTAACCTTCTCTACCTCCTTC", "sensor-assay potency score (higher = more potent)": 0.0131}, {"sequence": "TAAAGTTAGCTTGAGGCTCAGC", "sensor-assay potency score (higher = more potent)": -0.69}, {"sequence": "TTTTTCTAGGCCTTGATCTGAG", "sensor-assay potency score (higher = more potent)": -0.00665}, {"sequence": "TTCCTCTGTAGCATCTTCAGGT", "sensor-assay potency score (higher = more potent)": 0.0483}, {"sequence": "TTCAAACAGATCTTCCATCAGC", "sensor-assay potency score (higher = more potent)": -0.176}, {"sequence": "TGTTCTCTGACAATCCTTCTTG", "sensor-assay potency score (higher = more potent)": -0.0122}, {"sequence": "ATGAACTTCCTTACACTGGGGT", "sensor-assay potency score (higher = more potent)": 0.289}, {"sequence": "TTAAGACATATCCTGGTGCTAC", "sensor-assay potency score (higher = more potent)": -0.46}, {"sequence": "TTTGCTTCCTTTTCGTGTCGGA", "sensor-assay potency score (higher = more potent)": 0.308}, {"sequence": "TGTCAAGAGCTGAACATGCTGC", "sensor-assay potency score (higher = more potent)": -0.313}]}, {"target": "YY2", "test": "pooled miR-30 sensor sort-seq; sequence = guide strand", "conditions": "shRNA", "values": [{"sequence": "TTGTGTCTGCAACATAAGCATT", "sensor-assay potency score (higher = more potent)": -1.56}, {"sequence": "TAGCTGGTTGTCTGAGTCGCAA", "sensor-assay potency score (higher = more potent)": -1.47}, {"sequence": "TTTGACCTGCATTTGCTTCTGC", "sensor-assay potency score (higher = more potent)": 0.61}, {"sequence": "TTCTGCTCCCACTTCCTCGTGC", "sensor-assay potency score (higher = more potent)": 0.239}, {"sequence": "TGTCTGAGTCGCAATAGCCCAC", "sensor-assay potency score (higher = more potent)": -0.97}, {"sequence": "TCAAGTACTCGGAATAATCAGG", "sensor-assay potency score (higher = more potent)": -0.787}, {"sequence": "TAGGGGACCACATAGTCACGGA", "sensor-assay potency score (higher = more potent)": -0.62}, {"sequence": "TTGACTGAGCGAACTTCCTGTT", "sensor-assay potency score (higher = more potent)": -0.213}, {"sequence": "TACTGGACGCTTTCCGTCGGAA", "sensor-assay potency score (higher = more potent)": -1.27}, {"sequence": "TCGTCTTCAATGCTATCCGGGA", "sensor-assay potency score (higher = more potent)": -0.643}, {"sequence": "TTTAGTAAATTCTGCCAGCTGT", "sensor-assay potency score (higher = more potent)": -0.34}, {"sequence": "TTGAGCTCTCAAGAAAAGCTTT", "sensor-assay potency score (higher = more potent)": -0.69}]}, {"target": "ZBTB24", "test": "pooled miR-30 sensor sort-seq; sequence = guide strand", "conditions": "shRNA", "values": [{"sequence": "TGTAGCTGAAGAATATTCCTGA", "sensor-assay potency score (higher = more potent)": 0.823}, {"sequence": "TTAAGTTTGACGGATCTCCAAA", "sensor-assay potency score (higher = more potent)": -1}, {"sequence": "TTAACCACAAAGTTTTGTCTAT", "sensor-assay potency score (higher = more potent)": -0.0895}, {"sequence": "TTAAATTCTGCAGTTGCTCTGG", "sensor-assay potency score (higher = more potent)": 0.17}, {"sequence": "TTAGGGATAACAACCACTGGGG", "sensor-assay potency score (higher = more potent)": -0.555}, {"sequence": "TTGTACTTAAAGACCTTGCCAC", "sensor-assay potency score (higher = more potent)": -0.0819}, {"sequence": "TTGCTGTATCGACTCTGGCTTG", "sensor-assay potency score (higher = more potent)": -0.983}]}]}
